Screening data from PubChem.
Cycloheximide cs: Cycloheximide Counterscreen for Small Molecule Inhibitors of Shiga Toxin | cell reporter, cycloheximide protein synthesis inhibition counterscreen | max response, % | hit rate 12% among 300,000 | AID 2314, 2010; in the data active = max response mostly above about 13%, no sharp cut-off; inactive = mostly below about 14%; also: read at 38.3 µM for the half of the compounds with a filed dose; 0% is about no effect
Pf growth 96h: Primary qHTS for delayed death inhibitors of the malarial parasite plastid, 96 hour incubation; P. falciparum luciferase reporter growth, 96 h; Potency, µM (highest dose often 28.7 µM), for inactives: top-dose activity change, negative = inhibition, hits mostly inhibitors; hit rate 6.9% among 320,000; AID 504834, 2011; active = well fitted inhibition curve with a large enough effect; inconclusive = small, poorly fitted or top-dose-only effect, or another doubt; inactive = no such curve, though single readings can be large or run the other way; also: potency is read from the fitted curve at half-maximal effect; % is scaled to controls: 0 for no effect and ±100 for the full control effect
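Luminescence readout: decreased luciferase signal marks inhibited growth of reporter-expressing P. falciparum in infected red cells (2% hematocrit, 0.05% parasitemia final), exposed to compound two generations (96 h, 37 C, 5% CO2).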
Shiga toxin inh: A qHTS for Small Molecule Inhibitors of Shiga Toxin; Vero cells, Shiga toxin protein synthesis inhibition reporter; inhibition, % at 38.7 µM; hit rate 9.2% among 290,000; AID 2315, 2010; in the data active = inhibition mostly above about 28%, no sharp cut-off; inactive = mostly below about 43%; also: 0% is about no effect
NS1 inh: qHTS Assay for Inhibitors of Influenza NS1 Protein Function; Potency, µM (series often up to 46.1 µM), for inactives: at the highest dose activity, positive = more growth; hit rate 0.4% among 270,000; AID 2326, 2010; also: potency is read from the fitted curve at half-maximal effect; actives are rising curves; nearly all actives have a fitted effect of over 50% in size
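OD600 was taken as the measure of yeast growth restored by compound in an NS1-expressing S. cerevisiae strain. Cells had been washed out of glucose medium and diluted 1:100 into galactose -URA medium, pH 6.0.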
Pf growth 48h: Primary qHTS for delayed death inhibitors of the malarial parasite plastid, 48 hour incubation; AID 504832, 2011; Potency, µM (top dose mostly 28.7 µM), for inactives: at the highest dose activity change, negative = inhibition, usual class: inhibitors; P. falciparum luciferase growth in erythrocytes, 48 h; hit rate 5.9% among 310,000; active = well fitted inhibition curve with a large enough effect; inconclusive = small, poorly fitted or top-dose-only effect, or another doubt; inactive = no such curve, though single readings can be large or run the other way; also: potency is read from the fitted curve at half-maximal effect; % is scaled to controls: 0 for no effect and ±100 for the full control effect
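Firefly luciferase activity from engineered P. falciparum reports growth; inhibitors lower the luminescent signal. Cultures contained 2% hematocrit erythrocytes at 0.1% final parasitemia.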
SARS PLP yeast: qHTS of Yeast-based Assay for SARS-CoV PLP | S. cerevisiae expressing SARS-CoV PLpro, growth rescue | Potency, µM (series often up to 32.9 µM), inactives show top-dose activity, positive = growth rescue, hits mostly activators | hit rate 0.19% among 330,000 | AID 485353, 2010; also: potency is read from the fitted curve at half-maximal effect; 0% is about no effect; nearly all actives have a fitted effect of over 55% in size
* hit, by the source's call; i = inactive; ? = inconclusive; nt = no result given; ! = a repeat was not active. In the library only some 21% were active in any assay of this set; here they are far more common. Unless noted, calls follow the shape of the full dose curve.

SMILES	Cycloheximide cs	Pf growth 96h	Shiga toxin inh	NS1 inh	Pf growth 48h	SARS PLP yeast
C/C(=N\Nc1nc(C(=O)O)cs1)c1ccccc1	23*	-11%	29	nt	20%	25%
CCOc1ccc(N(CC(=O)NCCc2ccccc2)C(=O)CCC(=O)Nc2cc(C)ccn2)cc1	-3	14%	-9	3%	4.7µM*	-2%
O=C(N/N=C/c1cc(Cl)cc(Cl)c1O)c1ccncc1	1	2.3µM*	-5	-72%	13µM*	-7%
COC(=O)c1c(C)[nH]c(C(=O)OCc2ccc(F)cc2)c1C	78*	193%	134*	-1%	118%	-2%
Cc1ccc(C(=O)OCC(=O)Nc2ccccc2C(F)(F)F)cc1S(=O)(=O)N1CCCCC1	nt	9%	nt	nt	?	-2%
COc1ccc(N2C(=O)/C(=C/c3ccc(C)o3)C(=O)NC2=S)c(OC)c1	-3	-18%	nt	26%	-2%	4%
CCC(=O)c1ccc(O)cc1	0	15µM*!	-7	-12%	5%	-3%
COc1ccccc1N1C(N)=NC(N)=NC1(C)C	-3	10%	3	-1%	?	0%
COc1ccc(CCNC(=O)c2cc(C3CC3)nc3c2cnn3C(C)C)cc1	nt	?	nt	nt	?	2%
O=C(COc1ccc(Cl)cc1)NCCSCc1ccccc1Cl	-2	7%	-9	-56%	-6%	-46%
O=C(CSc1ccccc1)Nc1nccs1	28*	1%	50*	nt	22%	3%
COc1ccc(CNC(=O)CN(C(=O)c2csnn2)c2cccc(C(C)=O)c2)cc1	-3	?	-3	-5%	2%	-1%
CCCCNC(=O)Nc1ccc(C(O)(C(=O)OC)C(F)(F)F)cc1 (configuration not stated)	1	2%	5	-2%	3%	8%
COCCNC(=O)C(c1ccc(O)cc1)N(Cc1ccco1)C(=O)CCC(=O)Nc1ccccn1 (configuration not stated)	-1	18%	-3	6%	-3%	-1%
O=C(CSc1ccccc1)Nc1nnc(COc2ccc(Cl)cc2)s1	65*	52%	61*	11%	1%	10%
Cc1cc(C)n2nc(C(=O)NC3CCCc4ccccc43)nc2n1 (configuration not stated)	-2	?	-19	-2%	0%	0%
Clc1ccc(CSc2snnc2-c2ccccc2)c(Cl)c1	43*	?	98*	3%	15%	-19%
Cc1ccc(-n2cc(C(=O)c3ccc(F)cc3)nn2)cc1Cl	37*	290%	75*	4%	91%	0%
CCCc1cc(=O)oc2cc(OCC(=O)NC3CC(C)(C)NC(C)(C)C3)ccc12	2	15%	-5	-1%	-16%	1%
CC(C)Sc1nc2sc3c(c2c2nnc(SCC(=O)NCc4ccco4)n12)CCCC3	19	?	20	-10%	6.6µM*	1%
COc1ccc(C2C(C(=O)c3ccco3)=C(O)C(=O)N2CCCn2ccnc2)c(OC)c1 (configuration not stated)	32*	?	48	15%	-5%	1%
COc1ccccc1NC(=S)NNC(=O)c1ccncc1	3	0%	-4	nt	26%	-1%
COc1ccc(-c2cc(C(F)(F)F)nc(N3CCCCC3)n2)cc1OC	-2	75%	-4	0%	3.3µM*	3%
CCC(=O)N1c2ccc(S(=O)(=O)NC3CCCCC3)cc2CC1C (configuration not stated)	31*	10µM*	13	9%	0%	4%
Cc1ccc(-c2ccccc2)n1-c1ccc(C(=O)O)cc1	15*	5%	24	-49%	21%	-12%
SMILES	Cycloheximide cs	Pf growth 96h	Shiga toxin inh	NS1 inh	Pf growth 48h	SARS PLP yeast
CC(C)C(=O)OCC(=O)[C@@]12OC(C3CCCCC3)O[C@@H]1CC1C3CCC4=CC(=O)C=C[C@]4(C)C3[C@@H](O)C[C@@]12C (some centres not stated)	nt	0.76µM*	nt	nt	0.67µM*	nt
C=C1N[C@]2(C(=O)COC(C)=O)[C@@H](C[C@H]3[C@@H]4CCC5=CC(=O)C=C[C@]5(C)[C@H]4[C@@H](O)C[C@@]32C)O1	nt	9.5µM*	nt	nt	?	nt
COCC(=O)Nc1cc(C)cn(Cc2c(F)cccc2Cl)c1=O	4	?	nt	?	-2%	8%
COc1ccc(Nc2nc(N)nc(CSc3nnc(C)s3)n2)cc1	29*	?	56*	-5%	109%	-4%
CC(=O)NC(NC(=S)Nc1ccc(S(N)(=O)=O)cc1)C(Cl)(Cl)Cl (configuration not stated)	-2	-13%	16	4%	-8%	0%
O=S(=O)(NCc1cc(-c2ccccc2Cl)no1)c1ccccc1	-2	28%	-4	3%	24%	-4%
CCc1cc2c(=O)c(-c3nc4ccccc4n3C)c(C)oc2c(CN2CCN(C)CC2)c1O	-5	nt	11	-5%	?	14%
Cc1noc(C)c1C(=O)Nc1ccc(F)cc1	2	20%	-12	nt	12%	1%
Cc1nc2c(cnn2-c2ccccc2Cl)c(=O)n1-c1ccc(N2CCC(C)CC2)cc1	-3	9%	-11	-1%	nt	7%
COc1ccc(N(CC(=O)NC2CCCCC2)C(=O)c2ccc(C)s2)c(OC)c1	-4	-25%	-22	-1%	?	-1%
CN(CC1CCCN(CCc2ccc(Cl)cc2)C1)C(=O)CC(F)(F)F (configuration not stated)	-2	?	-3	-6%	-2%	-5%
Cc1nnc(SCCn2c(N3CCN(Cc4ccccc4)CC3)nc3c2c(=O)[nH]c(=O)n3C)s1	-2	7.4µM*	-8	-5%	?	0%
COc1ccc(CCOC(=O)c2cccc(NC(C)=O)c2)cc1	36*	25%	52*	-50%	22%	-5%
CC(=O)/C(N=Nc1ccc2c(c1)OCO2)=C(\C)O	74*	157%	108*	16%	176%	-2%
O=C(COC(=O)c1nc(Cl)c(Cl)c(Cl)c1Cl)c1ccc[nH]1	nt	51%	nt	nt	21%	-13%
COc1cc(C(=O)NC2=C(C#N)CCC2)cc(OC)c1OC	-1	20%	-11	-3%	-11%	0%
O=C(Nc1ccc(-c2cn3ccsc3n2)cc1)C1CC1	61*	9.3µM*	43*	-50%	-3%	-13%
Cc1ccc(OCCn2cc(C#N)c3ccccc32)cc1	1	?	15	-7%	8.3µM*	7%
